From PubChem BioAssay (EPA / NIEHS) come the findings set out here.

Each structure is given as a SMILES string. The source made the active and inactive calls. Rule for the calls: active = hit-call score of the fitted dose curve at least 0.9, where 1 is the maximum; inactive = score below 0.9.

A word on the AC50: it is the concentration giving half of the maximal activity seen.

Read-out in this assay: Collagen III, COL3A1 (gene 1281)
Description: BSK_MyoF_CollagenIII: BioMAP Diversity Plus: MyoF Assay for Collagen III Biomarker Activity (AID 2284239). Particulars: primary human lung fibroblasts. The method, then: BSK_MyoF is a cell-based, multiplexed-readout assay that uses lung fibroblasts, […], with measurements taken at 24 hours after chemical dosing in a microplate: 96-well plate.BSK_MyoF_CollagenIII is an assay component measured in the BSK_MyoF assay. It measures Collagen III antibody related to regulation of gene expression using ELISA technology.Data from the assay component BSK_MyoF_CollagenIII was analyzed at the endpoint, BSK_MyoF_CollagenIII, in the positive analysis fitting direction relative to DMSO as the negative control and baseline of activity. Using a type of binding reporter, gain or loss-of-signal activity can be used to understand protein changes. To generalize the intended target to other relatable targets, this assay endpoint is annotated to the 'cell adhesion molecules' intended target family, where the subfamily is 'collagen'.
The levels of cell surface (or secreted, indicated by the prefix "s") biomarker endpoints were measured by ELISA. Overt cytotoxicity to cells in confluent adherent cultures (all systems other than the BT system) was assessed by measuring total protein levels using sulforhodamine B (SRB) staining in parallel cultures at the time of biomarker measurements, indicated as SRB endpoints. For proliferation assays for adherent cell types, individual cell types are cultured at sub-confluence and relative cell numbers quantified by SRB staining at time points optimized for each system (48 h: 3C and CASM3C systems; 72 h: BT and HDF3CGF systems; 96 h: SAg system). SRB was performed by staining cells with 0.1% SRB after fixation with 10% TCA and reading wells at 560 nm.Viability and proliferation of PBMC (T cells) was quantified by Alamar Blue reduction for the SAg and BT systems. For PBMC viability (referred to as PBMC Cytotoxicity within the assay endpoint names), cells were plated (75,000/well in a 96-well plate) and then chemical samples added for 1 h before addition of activators, SEB and TSST-1 (20 ng/mL final concentration each). Cells were incubated for 90 h. Then, Alamar Blue (20 uL/well) (Invitrogen, Cat DAL1100) was added for 6 h, and the plates were read with a fluorescence microplate reader at 546/580 nm (excitation/emission). For PBMC proliferation, cells were plated and activated as above but incubated for only 16 h prior to addition of Alamar Blue. Plates were read after 6 h.
`C=CC=CC=CCCCCC`: the outcome was inactive. Take `c1ccc2c(c1)ccc1ncccc12`: the result was inactive. With `N#[N+]c1ccc2c(S(=O)(=O)[O-])cccc2c1O`, the result was inactive. `CCCCCCCCc1ccc(Nc2ccc(CCCCCCCC)cc2)cc1`: the outcome was inactive. `O=Nc1ccc(O)cc1`: the outcome was inactive. As for `CCCCCCCCCCCCCCCC[N+](C)(C)CC`, the AC50 was 0.967 µM (active).

`O=c1c2ccccc2oc2ccccc12`: the result was inactive.

Consider `CCOc1nc(F)cc2nc(S(=O)(=O)Nc3c(Cl)cccc3C(=O)OC)nn12`, for which the outcome was inactive.

With `O=C(Nc1ccccc1SSc1ccccc1NC(=O)c1ccccc1)c1ccccc1`, the outcome was inactive.

Consider `CC(C)C(=O)C(C)C`, for which the outcome was inactive.

As to `C=CC(=O)OCC(Br)CBr` (configuration not stated), the AC50 was 32.7 µM (active).

For the molecule `CCCCNc1ccc(NCCCC)c2c1C(=O)c1ccccc1C2=O`, the result was inactive. `C=CCOCC(O)CCl` (configuration not stated): the result was inactive.

Turning to `CCCCC/C=C\C/C=C\CCCCCCCC(=O)OC`, the AC50 was 20 µM (active). Turning to `O=C(Cl)c1cc(C(=O)Cl)cc(C(=O)Cl)c1`, the AC50 is 33.2 µM (active). Regarding `C=CCOc1c(Br)cc(Br)cc1Br`, the AC50 was 26.2 µM (active). On to `c1ccc(-c2ccccn2)nc1`, for which the result was inactive. As for `COc1ccc2nc(N)sc2c1`, the outcome was inactive. For the molecule `S=C(NC1CCCCC1)NC1CCCCC1`, the outcome was inactive. For `CC1OC1C1CCC2(C)OC2C1` (configuration not stated), the outcome was inactive. In the case of `CC(C)(c1cc(Br)c(OCCO)c(Br)c1)c1cc(Br)c(OCCO)c(Br)c1`, the AC50 was 7.69 µM (active).

Take `CCO[Si](CCCN=C=O)(OCC)OCC`: the result was inactive. For the molecule `CCCCC(CC)COC(=O)c1ccccc1O` (configuration not stated), the result was inactive. As to `COCc1c(C(C)C)nc(C(C)C)c(/C=C/[C@@H](O)C[C@@H](O)CC(=O)O)c1-c1ccc(F)cc1`, the AC50 is 0.867 µM (active). In the case of `c1ccc2c(c1)ccc1cc3c(ccc4ccccc43)cc12`, the outcome was inactive. With `C#CC1(O)CC[C@H]2[C@@H]3CCC4=CCCC[C@@H]4[C@H]3CC[C@@]21C` (some centres not stated), the AC50 was 31.8 µM (active). As to `C/C=C\C/C=C/CCCCCCCCOC(C)=O`, the result was inactive.
